Publication PMC10668032, “Altered binding affinity of SIX1-Q177R correlates with enhanced WNT5A and WNT pathway effector expression in Wilms tumor”
The full ranking holds about 33,000 sequences; the median of “e-score” is about -0.053, and the highest 2% start at about 0.38. The sample as a whole holds a higher share of the highest values than the screen did.

target: T1, SIX1 homeodomain (reference allele) (human, UniProt Q15475 108-198); assay: universal protein binding microarray; Universal all-10-mer PBM (8x60K, AMADID 030236), 300 nM GST-tagged protein, Alexa Fluor 488 anti-GST; buffer, salt, pH and temperature not stated (as in Berger); high values mean tight binding; conditions: protein: ivt; tags: N-terminal GST; dsDNA, one strand shown
T1 sequence: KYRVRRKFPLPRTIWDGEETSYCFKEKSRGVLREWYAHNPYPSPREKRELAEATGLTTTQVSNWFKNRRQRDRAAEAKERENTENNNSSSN
How it was run: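 GST-tagged homeodomains were made by in vitro transcription/translation and quantified by anti-GST western blot against a recombinant GST standard curve. They were applied in duplicate at 300 nM final concentration to universal 'all 10-mer' protein binding microarrays (8×60K format). Binding was quantified as 8-mer E-scores with the Universal PBM Analysis Suite.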

Sequence	binding signal
ATCTCTCC	0.184 ± 0.128 E-score
AGCGATCC	0.356 ± 0.0223 E-score
ATCAGTGG	0.261 ± 0.0178 E-score
ATATAGAG	0.202 ± 0.0348 E-score
GATTACAC	0.164 ± 0.0334 E-score
AAGGATCT	0.267 ± 0.029 E-score
CCTCATCG	0.185 ± 0.0079 E-score
CGATCGCA	0.284 ± 0.0349 E-score
AATCGGGG	0.181 ± 0.117 E-score
TAGGATAA	0.21 ± 0.0705 E-score
AATCCCGA	0.223 ± 0.0516 E-score
ATACTATA	0.371 ± 0.0468 E-score
GCTATCGA	0.253 ± 0.0112 E-score
TGTATTAA	0.275 ± 0.027 E-score
CCATCTAC	0.161 ± 0.00787 E-score
GAAAGATA	0.324 ± 0.096 E-score
CCAAGATA	0.229 ± 0.0485 E-score
CAGTATTA	0.295 ± 0.0164 E-score
ATATCAAG	0.423 ± 0.0464 E-score
CTGATCTC	0.312 ± 0.016 E-score
CCACGATC	0.195 ± 0.0938 E-score
TCCGATCA	0.212 ± 0.00764 E-score
ATACCCAC	0.392 E-score

Sequence	binding signal
CGGGACAC	0.153 ± 0.0127 E-score
TATCGCCA	0.36392 ± 0.000113 E-score
GATAGGGA	0.376 ± 0.00884 E-score
ACCCGATC	0.372 ± 0.0497 E-score
CAGATCAA	0.298 ± 0.00526 E-score
GAGACGCC	0.155 ± 0.0256 E-score
CATGAGAC	0.296 ± 0.000976 E-score
GCATACTA	0.22 ± 0.00291 E-score
TATCTCGA	0.248 ± 0.0332 E-score
ATACCTGC	0.342 ± 0.0303 E-score
GATCAACA	0.281 ± 0.0353 E-score
CACTGATC	0.284 ± 0.00727 E-score
CTGGATAC	0.387 ± 0.0256 E-score
GTATAGAA	0.215 ± 0.0496 E-score
CTATCAGC	0.202 ± 0.00952 E-score
ATCCGAGC	0.24 ± 0.00809 E-score
CATGTATC	0.403 ± 0.00743 E-score
TATTGAGA	0.237 ± 0.0198 E-score
GCATGATA	0.4269 ± 0.00375 E-score
GGGGCGGA	0.159 ± 0.113 E-score
ATATGTGC	0.241 ± 0.0491 E-score
ATACTCAG	0.35 ± 0.0154 E-score
CAACACCG	0.268 ± 0.021 E-score

Sequence	binding signal
ACTATATC	0.367 ± 0.0339 E-score
GAGTAGAC	0.214 ± 0.0128 E-score
CATCCCCC	0.199 ± 0.0656 E-score
AACTACAC	0.169 ± 0.006 E-score
CGTATACC	0.367 ± 0.014 E-score
TATCCTGA	0.382 ± 0.0186 E-score
CCGGCTAA	0.178 ± 0.0089 E-score
CGCTGATC	0.279 ± 0.0361 E-score
CCCGGATC	0.45 ± 0.0283 E-score
ATCATTAG	0.281 ± 0.0368 E-score
TAACACGA	0.19 ± 0.0238 E-score
GATCTTTA	0.164 ± 0.0165 E-score
ACCATGTA	0.197 ± 0.0756 E-score
AGATATAC	0.38 ± 0.0393 E-score
CACCGATA	0.374 ± 0.0197 E-score
ACTTGATA	0.374 ± 0.0379 E-score
CACGTATC	0.433 ± 0.00889 E-score
GCGGATCA	0.448 ± 0.00571 E-score
ATATCTAG	0.285 ± 0.0844 E-score
ATGTATAG	0.217 ± 0.0184 E-score
CGTGTATC	0.404 ± 0.0303 E-score
ACTGGTAT	0.386 ± 0.034 E-score
ATATCCCC	0.457 ± 0.00651 E-score

Sequence	binding signal
AACCGTAT	0.275 ± 0.0195 E-score
GAGTATAC	0.262 ± 0.0252 E-score
ACAATACG	0.25 ± 0.0363 E-score
GATCCATC	0.364 ± 0.0371 E-score
GTAGACAC	0.182 ± 0.0638 E-score
CACGATAG	0.245 ± 0.0038 E-score
AGGTGTTG	0.2361 ± 0.00141 E-score
ATATGATC	0.378 ± 0.0179 E-score
GTATAACA	0.238 ± 0.00858 E-score
ATATGGGC	0.326 E-score
CCGGCTCA	0.256 ± 0.0189 E-score
ATACTGAA	0.173 ± 0.0413 E-score
ATGCGATA	0.394 ± 0.037 E-score
GGAGACAC	0.219 ± 0.0128 E-score
ATACGTCC	0.24 ± 0.0851 E-score
AGATACCG	0.37 ± 0.00507 E-score
CGATCGCC	0.257 ± 0.026 E-score
CCCAGATC	0.38 ± 0.0205 E-score
AATACTCT	0.257 ± 0.089 E-score
AATACGAG	0.233 ± 0.00564 E-score
CCTATCAC	0.387 ± 0.0097 E-score
ACGCATCT	0.169 ± 0.0233 E-score
ATCACTAC	0.287 ± 0.0143 E-score

Sequence	binding signal
CCGTAATC	0.169 ± 0.00918 E-score
ATCAGATA	0.378 ± 0.0255 E-score
CTATACCA	0.245 ± 0.018 E-score
ATGGGATC	0.368 ± 0.0389 E-score
ATAGCTAC	0.163 ± 0.0342 E-score
GATAGTAC	0.212 ± 0.0174 E-score
CAGATCGA	0.277 ± 0.0349 E-score
ATGGTCTC	0.153 ± 0.0473 E-score
AGTATTAA	0.233 ± 0.112 E-score
ACACCTGA	0.281 ± 0.0355 E-score
ATAATACC	0.421 ± 0.0503 E-score
ATATAACG	0.2329 ± 0.00214 E-score
ATATGTCG	0.272 ± 0.052 E-score
AGGGATAG	0.27 ± 0.0085 E-score
CCATCTCG	0.166 ± 0.114 E-score
CCATATAC	0.29 ± 0.00643 E-score
ATATACTA	0.256 ± 0.0638 E-score
GATAAAAC	0.164 ± 0.00658 E-score
ATGATCAG	0.229 ± 0.031 E-score
GGGATTAC	0.167 ± 0.011 E-score
